Values joined by “and” are separate entries in the source; they are usually repeats but may differ in a detail not shown here. Equal values may be shown once. Results filed as inconclusive are left out. Active and inactive are the calls of the source. The call rests on the fitted dose curve; in most records, active means well fitted inhibition curve with a large enough effect; inconclusive means small, poorly fitted or top-dose-only effect; inactive means no such curve, though single readings can be large or run the other way.
biological target: RecQ-like DNA helicase BLM (Homo sapiens) (UniProt P54132); assay: qHTS for Inhibitors of Bloom's syndrome helicase (BLM): Helicase DNA unwinding fluorescent orthogonal confirmatory assay for SAR; settings: fluorescence, orthogonal confirmation; series mostly up to 55.6 µM
Sequence (P54132 whole entry, looked up): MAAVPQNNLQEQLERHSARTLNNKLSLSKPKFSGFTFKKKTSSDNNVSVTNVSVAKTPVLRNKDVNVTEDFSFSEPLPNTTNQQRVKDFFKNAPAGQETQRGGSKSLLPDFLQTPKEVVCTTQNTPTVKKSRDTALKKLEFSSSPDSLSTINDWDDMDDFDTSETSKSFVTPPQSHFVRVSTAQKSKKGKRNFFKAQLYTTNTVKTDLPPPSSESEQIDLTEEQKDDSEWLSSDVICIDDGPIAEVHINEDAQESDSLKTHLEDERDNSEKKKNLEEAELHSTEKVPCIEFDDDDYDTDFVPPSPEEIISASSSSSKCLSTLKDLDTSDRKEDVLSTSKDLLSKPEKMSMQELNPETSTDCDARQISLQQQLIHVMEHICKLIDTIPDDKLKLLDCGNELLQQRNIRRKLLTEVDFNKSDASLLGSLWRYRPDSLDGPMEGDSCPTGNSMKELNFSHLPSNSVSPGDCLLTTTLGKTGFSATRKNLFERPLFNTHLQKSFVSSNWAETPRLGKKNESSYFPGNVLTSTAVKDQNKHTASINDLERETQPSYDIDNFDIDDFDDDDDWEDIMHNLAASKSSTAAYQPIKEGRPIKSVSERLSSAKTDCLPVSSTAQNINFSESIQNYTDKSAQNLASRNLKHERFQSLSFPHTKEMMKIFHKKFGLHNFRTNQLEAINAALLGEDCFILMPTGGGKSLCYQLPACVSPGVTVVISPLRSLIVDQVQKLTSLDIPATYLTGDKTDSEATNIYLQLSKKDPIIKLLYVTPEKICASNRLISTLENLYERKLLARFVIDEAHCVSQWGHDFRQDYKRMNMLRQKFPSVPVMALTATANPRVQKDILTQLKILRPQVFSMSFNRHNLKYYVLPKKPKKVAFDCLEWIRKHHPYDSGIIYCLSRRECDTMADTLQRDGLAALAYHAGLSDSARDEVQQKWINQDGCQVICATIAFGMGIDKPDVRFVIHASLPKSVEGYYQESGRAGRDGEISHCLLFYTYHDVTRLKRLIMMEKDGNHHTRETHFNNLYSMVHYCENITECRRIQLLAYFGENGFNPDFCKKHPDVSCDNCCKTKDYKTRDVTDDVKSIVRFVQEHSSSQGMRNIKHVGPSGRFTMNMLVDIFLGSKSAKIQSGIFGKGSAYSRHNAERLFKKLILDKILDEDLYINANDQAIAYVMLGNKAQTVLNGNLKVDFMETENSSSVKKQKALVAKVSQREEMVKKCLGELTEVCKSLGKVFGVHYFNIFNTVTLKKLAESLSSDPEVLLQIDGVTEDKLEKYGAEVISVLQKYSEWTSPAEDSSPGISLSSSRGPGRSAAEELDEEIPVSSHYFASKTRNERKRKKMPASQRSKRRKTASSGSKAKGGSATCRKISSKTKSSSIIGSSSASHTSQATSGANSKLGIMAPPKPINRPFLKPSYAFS
In short: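 Purified BLM unwound a fluorescently labelled DNA substrate at room temperature in pH 7.5 Tris buffer with 2mM ATP and 2mM MgCl2. Products were resolved on native 15% gels. Loss of single-stranded product band, normalised to no-inhibitor and no-enzyme controls, indicates inhibition.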

| Compound | Potency |
| --- | --- |
| O=C(Nc1cccc(C(F)(F)F)c1)Nc1nnc(-c2ccncc2)s1 | 14.1 µM (active) |
| Cc1cc(Nc2c(Nc3nnc(-c4ccncc4)s3)c(=O)c2=O)ccc1Cl | 22.4 µM (active) |
| Cc1cc(NC(=O)Nc2nnc(-c3ccncc3)s2)ccc1-c1cn[nH]c1 | 11.2 µM (active) |
| CCCCCCNC(=O)Nc1nnc(-c2ccncc2)s1 | inactive |
| O=C(Nc1ccc(Br)cc1)Nc1nnc(-c2ccncc2)s1 | 12.6 µM (active) |
| O=C(Nc1ccc(Cl)c(Cl)c1)Nc1nc(-c2ccncc2)cs1 | 28.2 µM (active) |
| Cc1cc(NC(=O)Nc2nnc(-c3ccncc3)s2)ccc1Cl | 7.94 µM (active) |
| Cc1cc(NC(=O)Nc2nnc(-c3cccnc3)s2)ccc1F | 25.1 µM (active) |
| O=C(Nc1ccc2ccccc2c1)Nc1nnc(-c2ccc(F)cc2)s1 | inactive |
| N#Cc1cc(NC(=O)Nc2nnc(-c3ccncc3)s2)ccc1-c1cn[nH]c1 | 1.58 µM (active) and 7.08 µM (active) |
| O=C(Nc1ccc(Cl)c([N+](=O)[O-])c1)Nc1nnc(-c2ccc(F)cc2)s1 | 2.24 µM (active) |
| Cc1cc(NC(=O)Nc2nnc(-c3ccncc3)s2)ccc1Br | 12.6 µM (active) |
| Cc1cc(NC(=O)Nc2nnc(-c3ccncc3)s2)ccc1F | 15.8 µM (active) |
| N#Cc1ccc(NC(=O)Nc2nnc(-c3ccncc3)s2)cc1 | 7.94 µM (active) |
| O=C(Nc1ccc2ccccc2c1)Nc1nnc(-c2ccccc2Cl)s1 | inactive |
| N#Cc1cccc(NC(=O)Nc2nnc(-c3ccncc3)s2)c1 | 8.91 µM (active) |
